The source made the active and inactive calls. How the source made its calls: active means hit-call score of the fitted dose curve at least 0.9, where 1 is the maximum; inactive means score below 0.9.

human Mitogen-Activated Protein Kinase 11 (MAPK 11), MAPK11 (gene 5600), sequence (Q15759 whole entry, looked up): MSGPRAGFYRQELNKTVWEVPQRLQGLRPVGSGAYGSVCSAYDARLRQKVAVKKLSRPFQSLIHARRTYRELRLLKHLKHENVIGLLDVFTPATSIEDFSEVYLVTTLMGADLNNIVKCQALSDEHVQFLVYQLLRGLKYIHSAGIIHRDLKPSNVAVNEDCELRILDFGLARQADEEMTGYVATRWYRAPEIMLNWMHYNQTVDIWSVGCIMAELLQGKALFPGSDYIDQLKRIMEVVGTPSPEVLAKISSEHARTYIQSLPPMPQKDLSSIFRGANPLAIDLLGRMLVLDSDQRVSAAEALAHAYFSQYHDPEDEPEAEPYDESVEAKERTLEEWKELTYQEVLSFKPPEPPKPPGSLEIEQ

For this experiment, the target named is human Mitogen-Activated Protein Kinase 11 (MAPK 11), MAPK11 (gene 5600) (UniProt Q15759). Kind of experiment: NVS_ENZ_hMAPK11: NovaScreen (NVS) Enzymatic Assay for human Mitogen-Activated Protein Kinase 11 (MAPK 11). The method, then:
NVS_ENZ_hMAPK11 is a biochemical, single-readout assay that uses extracted gene-proteins in a cell-free assay. Measurements were taken 0 hour after chemical dosing in a 384-well plate.NVS_ENZ_hMAPK11 is one of one assay component(s) measured or calculated from the NVS_ENZ_hMAPK11 assay. It is designed to make measurements of enzyme activity, a form of enzyme reporter, as detected with fluorescence intensity signals by Fluorescence and electrophoretic mobility shift technology.Data from the assay component NVS_ENZ_hMAPK11 was analyzed into 1 assay endpoint. This assay endpoint, NVS_ENZ_hMAPK11, was analyzed in the positive analysis fitting direction relative to DMSO as the negative control and baseline of activity. Using a type of enzyme reporter, loss-of-signal activity can be used to understand changes in the enzymatic activity as they relate to the gene MAPK11. Furthermore, this assay endpoint can be referred to as a primary readout, because this assay has produced multiple assay endpoints where this one serves a enzymatic activity function. To generalize the intended target to other relatable targets, this assay endpoint is annotated to the kinase intended target family, where the subfamily is serine/threonine kinase.
Binding assays used specific radioligands (tritiated, iodinated) with non-radioactive competitive displacement ligands in agonist or antagonist protocols (as indicated) and various reference compounds and inhibitors to titrate specific binding to receptors and transporters. Most enzyme assays (CYPs, kinases, phosphatases, proteases, HDACs) used recombinant protein and specific substrates (fluorescence mostly, some colorimetric and radioactive) and inhibitors, followed by a biochemical separation of substrate and product. All assays for the biochemical HTS were initially run in duplicate at a single concentration (10 uM for CYP450 assays and 25 uM for all others). Assay-chemical combinations meeting a pre-defined threshold (e.g., 30% inhibition and other criteria defined below) were then run in singleton concentration-response format with maximum concentration of 20 uM for CYPs and 50 uM for all others. Each assay was run with positive and negative controls, and concurrent controls on every plate. The follow-up (secondary) screen tested active chemical-pairs in concentration series, as well as a few additional assays not tested in the primary screen, some selected negative inactives, and several cases re-run in the concentration series for confirmatory purposes.
Consider `C#CCOC(=O)[C@@H](C)Oc1ccc(Oc2ncc(Cl)cc2F)cc1`, for which the molecule was classed as inactive.

Consider `S=C(S)NCCNC(=S)S.[Mn+2].[S-]C([S-])=NCCN=C([S-])[S-].[Zn+2]`, for which the AC50 (commonly the concentration giving half of the maximal activity seen) is 16.6 µM (active).

In the case of `CCCCC(CC)COC(=O)c1ccccc1C(=O)O` (stereo unspecified), the molecule was called inactive.

On to `CC(C)(c1ccc(O)cc1)c1ccc(O)cc1`, for which the molecule was called inactive.

In the case of `COCCO`, the call was inactive.

For `S=C([S-])NCCNC(=S)[S-].[Mn+2]`, the AC50 was 24.4 µM (active).

The record behind these values is PubChem BioAssay AID2283174 (EPA ToxCast).
